Results reported in PubChem BioAssay (NCI).
The panel holds about 79,000 compounds, 15% with a hit somewhere; the sample as a whole holds those more often. Active and inactive are the calls of the source. Cut-off read from the data, not from the text of the source: active = growth inhibition above about 70%; inactive = the rest.

How the values were obtained:
[1] = NCI Yeast Anticancer Drug Screen. Data for the rad50 strain (AID 155);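 note: 0% = growth of vehicle-only cultures of the same strain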; conditions: S. cerevisiae rad50 strain growth inhibition, hits give high values
Procedure, shortened: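 A DNA repair-deficient yeast mutant serves as the test organism; compound-induced growth inhibition is calculated against vehicle-treated cells.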

[2] = NCI Yeast Anticancer Drug Screen. Data for the mec2-1 strain (AID 157); conditions: S. cerevisiae mec2-1 strain, hits give high values
Procedure, shortened: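 Test agents were screened against the mec2-1 yeast strain, with defined DNA repair or cell cycle alteration. Growth was scored as inhibition against vehicle-only controls.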

[3] = NCI Yeast Anticancer Drug Screen. Data for the sgs1 mgt1 strain (AID 161);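 note: 0% = growth of cultures given vehicle only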; conditions: S. cerevisiae sgs1 mgt1 strain, hits give high values
Procedure, shortened: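 Inhibition of yeast growth, normalised to vehicle-treated controls, is reported for a strain bearing genetic alterations in DNA damage repair.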

[4] = NCI Yeast Anticancer Drug Screen. Data for the cln2 rad14 strain (AID 165);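 note: 0% = growth equal to vehicle treated cultures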; conditions: S. cerevisiae cln2 rad14 strain, hits give high values
Procedure, shortened: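 Growth of compound-exposed yeast (cln2 rad14 genotype) measured and expressed as inhibition relative to vehicle.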

[5] = NCI Yeast Anticancer Drug Screen. Data for the bub3 strain (AID 167); conditions: S. cerevisiae bub3 mutant strain, hits give high values
Procedure, shortened: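 Inhibition values come from growth of compound-treated mutant yeast normalised to vehicle-treated controls.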

[6] = NCI Yeast Anticancer Drug Screen. Data for the mlh1 rad18 strain (AID 175); conditions: S. cerevisiae mlh1 rad18 strain growth inhibition, hits give high values
Procedure, shortened: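 In this whole-cell yeast screen, a strain with altered DNA damage repair is challenged with compound, and its growth is measured against matched vehicle-treated controls.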

[7] = at 5.0 µM (retest, dose inferred, filed as 0.5)
[8] = at 50.0 µM (retest, dose inferred, filed as 5.0)

Measured: growth inhibition

CN(C)CCCC(C#N)(CCCN(C)C)c1ccccc1
inactive: [1]; [7] 15% | [1]; [8] -2% | [1]; at 50.0 µM 15% | [2]; [7] -1% | [2]; [8] 5% | [2]; at 50.0 µM -2.05% | [3]; [7] 6% | [3]; [8] 0% | [3]; at 50.0 µM 10.6% | [4]; [7] -2% | [4]; [8] 6% | [4]; at 50.0 µM -51.6% | [5]; [7] -3% | [5]; [8] -1% | [5]; at 50.0 µM -18.5% | [6]; [7] -3% | [6]; [8] 8% | [6]; at 50.0 µM 31.4%

CC(C)C1(Cl)CCC2C3(C)CCCC(C)(C(=O)O)C3CC(Cl)C2(Cl)C1Cl (stereo not given)
active: [1]; [8] 75% | [1]; at 50.0 µM 80.8% | [2]; [8] 78% | [2]; at 50.0 µM 74.9% | [3]; at 50.0 µM 70% | [4]; [8] 84% | [4]; at 50.0 µM 95.8% | [5]; [8] 79% | [5]; at 50.0 µM 72.5% | [6]; [8] 78% | [6]; at 50.0 µM 86.7%
inactive: [1]; [7] 3% | [2]; [7] 5% | [3]; [7] 17% | [3]; [8] 61% | [4]; [7] -12% | [5]; [7] 14% | [6]; [7] -15%

CCOC(=O)C1=C(c2ccccc2)c2ccccc2OC1C(=O)O (stereo not given)
inactive: [1]; [7] 8% | [1]; [8] 38% | [1]; at 50.0 µM 26.5% | [2]; [7] 22% | [2]; [8] 60% | [2]; at 50.0 µM 14.8% | [3]; [7] 16% | [3]; [8] 64% | [3]; at 50.0 µM 19.5% | [4]; [7] 2% | [4]; [8] 38% | [4]; at 50.0 µM 59.9% | [5]; [7] 16% | [5]; [8] 29% | [5]; at 50.0 µM 32.5% | [6]; [7] 34% | [6]; at 50.0 µM 55.8%
active: [6]; [8] 78%

CC(=O)OC(OC(C)=O)c1ccc([N+](=O)[O-])s1
active: [1]; [8] 100% | [1]; at 50.0 µM 99.4% | [2]; [8] 100% | [2]; at 50.0 µM 99.4% | [3]; [8] 100% | [3]; at 50.0 µM 99.5% | [4]; [8] 99% | [4]; at 50.0 µM 99.1% | [5]; [8] 100% | [5]; at 50.0 µM 99.5% | [6]; [8] 100% | [6]; at 50.0 µM 99.5%
inactive: [1]; [7] -77% | [2]; [7] -18% | [3]; [7] 10% | [4]; [7] 1% | [5]; [7] -7% | [6]; [7] 19%

C=C1CC2(C[C@@H](c3ccccc3)O[C@@H](c3ccccc3)C2)OC1=O (stereo not given in full)
inactive: [1]; [7] 20% | [2]; [7] 4% | [3]; [7] 2% | [4]; [7] 35% | [5]; [7] 33% | [6]; [7] 15%
active: [1]; [8] 97% | [1]; at 50.0 µM 95% | [2]; [8] 98% | [2]; at 50.0 µM 94.6% | [3]; [8] 98% | [3]; at 50.0 µM 94.5% | [4]; [8] 97% | [4]; at 50.0 µM 90.5% | [5]; [8] 98% | [5]; at 50.0 µM 95.2% | [6]; [8] 98% | [6]; at 50.0 µM 92.5%

C=CCSc1nc2ccc(N3C(=O)C=CC3=O)cc2s1
active: [1]; [8] 99% | [1]; at 50.0 µM 94.7% | [2]; [8] 99% | [2]; at 50.0 µM 98% | [3]; [8] 100% | [3]; at 50.0 µM 97.5% | [4]; [8] 98% | [4]; at 50.0 µM 96.5% | [5]; [8] 99% | [5]; at 50.0 µM 99% | [6]; [7] 85% | [6]; [8] 97% | [6]; at 50.0 µM 97.8%
inactive: [1]; [7] 59% | [2]; [7] 50% | [3]; [7] 51% | [4]; [7] 24% | [5]; [7] 27%

COC(=O)C1=C(C)NC(c2ccc(OC)cc2OC)C(C(=O)OC)=C1C (stereo not given)
active: [3]; at 50.0 µM 76.8%
inactive: [1]; [7] 4% | [1]; [8] 21% | [1]; at 50.0 µM 68.7% | [2]; [7] 3% | [2]; [8] 11% | [2]; at 50.0 µM 25.6% | [3]; [7] 1% | [3]; [8] 14% | [4]; [7] -3% | [4]; [8] 4% | [4]; at 50.0 µM 25.6% | [5]; [7] 1% | [5]; [8] 16% | [5]; at 50.0 µM 49.7% | [6]; [7] -1% | [6]; [8] 24% | [6]; at 50.0 µM 58%

CCCCCC1OC1CC1OC1CCCCCCCC(=O)OC (stereo not given)
inactive: [1]; [7] -2% | [1]; [8] 1% | [1]; at 50.0 µM 36.5% | [2]; [7] -1% | [2]; [8] -2% | [2]; at 50.0 µM 18.8% | [3]; [7] -4% | [3]; [8] 4% | [3]; at 50.0 µM 40.4% | [4]; [7] -4% | [4]; [8] -8% | [4]; at 50.0 µM -27.4% | [5]; [7] -1% | [5]; [8] -7% | [5]; at 50.0 µM 50.1% | [6]; [7] 4% | [6]; [8] 1% | [6]; at 50.0 µM 59%

CC1(C)COC(C)(C(=O)O)OC1
inactive: [1]; [7] 2% | [1]; [8] -5% | [1]; at 50.0 µM 51.6% | [2]; [7] -2% | [2]; [8] -1% | [2]; at 50.0 µM -3.35% | [3]; [7] 4% | [3]; [8] 2% | [3]; at 50.0 µM -5.8% | [4]; [7] 0% | [4]; [8] -6% | [4]; at 50.0 µM -50.7% | [5]; [7] -4% | [5]; [8] 0% | [5]; at 50.0 µM -1.8% | [6]; [7] 6% | [6]; [8] -1% | [6]; at 50.0 µM -8%

O=C1C=CC(=O)C(c2ccccc2)=C1
active: [1]; [8] 99% | [1]; at 50.0 µM 99.5% | [2]; [8] 99% | [2]; at 50.0 µM 99.5% | [3]; [8] 99% | [3]; at 50.0 µM 99.5% | [4]; [8] 99% | [4]; at 50.0 µM 98.8% | [5]; [8] 99% | [5]; at 50.0 µM 99.5% | [6]; [8] 99% | [6]; at 50.0 µM 99.2%
inactive: [1]; [7] 12% | [2]; [7] 24% | [3]; [7] 18% | [4]; [7] 16% | [5]; [7] 3% | [6]; [7] 18%
